# Compound activity from PubChem.
# OPRM1-OPRD1 ag: agonists of human mu-delta opioid receptor heterodimerization; 340,000 compounds, 0.3% hits; P35372+P41143; activation, % at 9.3 µM; cells, OPRM1-OPRD1 heterodimerization, luminescence;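 also: 0% = vehicle-treated cells and 100% = reference agonist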
# HTR5A inv ctr: inverse agonist of human HTR5A in OPRM1-OPRD1 counter-screen; 340,000 compounds, 0.083% hits; inhibition, % at 9.3 µM; HTR5A cell line, luminescence, inverse agonism; P47898; AID 504634; in the data active = inhibition mostly above about 23%, no sharp cut-off; inactive = mostly below about 18%;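 also: 0% = cells with DMSO and 100% = no-cell wells with DMSO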
# HTR5A ag ctr: HTR5A agonism, opioid heterodimer counter-screen | P47898 | HTR5A agonist assay, luminescence, cell-based | activation, % at 9.3 µM | 340,000 compounds, 0.61% hits; in the data active = activation mostly above about 9.5%, no sharp cut-off; inactive = mostly below about 7.6%;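 also: 0% = cells with vehicle only and 100% = reference agonist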
# MOR-DOR inv ag: inverse agonist of human OPRM1-OPRD1 heterodimerization; AID 504357; P35372+P41143; cell-based MOR-DOR heterodimer luminescence, inverse agonism; inhibition, % at 9.3 µM; 340,000 compounds, 0.21% hits; in the data active = inhibition above about 22%, passing the limit was not always enough;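 also: 0% = cells with DMSO and 100% = wells without cells with DMSO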
# OPRM1-D1 ag cf: confirmation of human OPRM1-OPRD1 heterodimerization agonists; cells, MOR-DOR heterodimerization, luminescence complementation; 830 compounds, 45% hits; AID 504904; shares compounds with OPRM1-OPRD1 ag; activation, % at 9.3 µM;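 also: 0% = vehicle-treated cells and 100% = reference agonist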
# HTR5A ag counter: counter-screen for OPRM1-OPRD1 agonists: human HTR5A agonism; HTR5A agonist counterscreen, cell luminescence; 830 compounds, 8% hits; activation, % at 9.3 µM; AID 504905; shares compounds with OPRM1-OPRD1 ag; in the data active = activation above about 17%;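 also: 0% = vehicle-treated cells and 100% = reference agonist response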
# * = called active by the depositor; i = inactive; . = not tested or not shown. Hits are enriched below; roughly 1.1% of the tested compounds scored in any of these assays. Rule as the data show it, unless noted: active = activation above about 18%; inactive = the rest.
SMILES,OPRM1-OPRD1 ag,HTR5A inv ctr,HTR5A ag ctr,MOR-DOR inv ag,OPRM1-D1 ag cf,HTR5A ag counter
C[C@H]1O[C@@H](O[C@H]2[C@@H](O)C[C@H](O[C@H]3[C@@H](O)C[C@H](O[C@H]4CC[C@@]5(C)[C@H](CC[C@@H]6[C@@H]5C[C@@H](O)[C@]5(C)[C@@H](C7=CC(=O)OC7)CC[C@]65O)C4)O[C@@H]3C)O[C@@H]2C)C[C@H](O)[C@@H]1O,65*,-94,28,-359,2,105*
CCc1nnc(SCC(=O)Nc2ccccc2)n1CC1CCCO1 (stereo not given),-1,-16,5,8,.,.
CCOC(=O)c1c(CSC(=N)N)n(C)c2cc(Br)c(OC(C)=O)cc12,-1,16,4,6,.,.
COc1ccc(C2Nc3ccccc3C(=O)N2c2ccccc2)cc1CSc1ccccn1 (stereo not given),27*,-3,0,-139,28*,-2
COc1ccc(C(CCN(Cc2ccc(OC)c(OC)c2)C(C)=O)c2ccccc2)cc1 (stereo not given),-1,10,-4,8,.,.
COCCNC(=O)C1CCCN(S(=O)(=O)c2cccc3nsnc23)C1 (stereo not given),-2,13,4,12,.,.
COc1cc(/C=N/NC(=O)c2ccccc2O)ccc1OCC(=O)Nc1ccccc1,-3,18,2,17,.,.
CN(C)C(CNC(C(=O)Nc1ccc([N+](=O)[O-])cc1Br)c1ccccc1)c1ccccc1 (stereo not given),66*,35,10,-318,79*,4
O=S(=O)(N/N=C1/CCCc2ccccc21)c1ccc(Br)cc1,6,8,3,-35,.,.
O=C(c1cnsn1)N1CCC(CO)(Cc2cccc(F)c2)CC1,-2,3,-1,14,.,.
CNC[C@H](Cc1ccccc1)NC[C@@H](Cc1cccc2ccccc12)NCCc1ccc(C)cc1,30*,-11,1,-167,4,-1
COc1cc2c(cc1NC(=O)C(C)Sc1ccc(NC(C)=O)cc1)oc1ccccc12 (stereo not given),20*,-8,2,-114,0,-1
CN1CCN(C(c2ccc(Br)cc2)c2cc(Cl)c3cccnc3c2O)CC1 (stereo not given),7,-9,4,-38,.,.
CSC(=Nc1ccccc1)N=C(SCc1ccccc1)N(C)C,76*,-41,11,-333,38*,0
CC(C)(C)OC(=O)C[C@@H]1C/C=C\C[C@@H](CC(=O)N(CCO)Cc2ccccc2)C(=O)NC[C@@H](c2ccccc2)OC1=O,-6,18,-3,29,.,.
CC1Cc2nc(SCC(=O)NCC3CCCO3)n(C)c(=O)c2S1 (stereo not given),-3,7,-3,16,.,.
CC(C)CC(=O)Nc1ccc(C(=O)COC(=O)Cc2n[nH]c(=O)c3ccccc23)cc1,-5,6,-2,17,.,.
Cc1cccc(OCCC(=O)NCC(c2ccccc2)N(C)C)c1 (stereo not given),28*,17,3,-144,49*,2
Cc1cc(=O)[nH]c(N/N=C/C(C)c2ccccc2)n1 (stereo not given),-2,-10,6,11,.,.
COc1ccccc1NC(=O)c1sc2nc(C)cc(C)c2c1N,24*,-9,4,-121,108*,1
CN(C)C(CNC(=O)Cc1cccc(C(F)(F)F)c1)c1ccco1 (stereo not given),63*,0,0,-299,22*,-3
COC(=O)c1cc(S(=O)(=O)Nc2ccc(C)cn2)c[nH]1,-4,4,2,23,.,.
O=C(NCC1CCCO1)c1ccc(NS(=O)(=O)c2cccs2)cc1 (stereo not given),-3,3,0,17,.,.
Cc1cc(C(=O)CCl)c(C)n1CCc1ccc(F)cc1,3,3,7,-16,.,.
NC(N)=NC(=O)c1nc(Cl)c(N2CCCCCC2)nc1N,72*,11,-3,-389,95*,-2
Cc1ccc(NC(=O)Cn2c(O)c(N=NC(N)=S)c3ccccc32)cc1,20*,-32,8,-91,9,6
CN(C)C(CNC(=O)c1ccc2ccccc2c1)c1ccco1 (stereo not given),30*,-3,1,-158,33*,4
CC(C)n1ncc2c(C(=O)Nc3cccc(C#N)c3)cc(C3CC3)nc21,184*,-39,14,i,216*,5
COCCCn1c(N)c(-c2nc3ccccc3n2C)c2nc3ccccc3nc21,117*,5,-2,i,142*,-1
